The text below walks through data of ChEMBL document CHEMBL1961873, “Compounds: GSK PKIS; Assays: Nanosyn kinase panel” (2012).

Experiment [1] addresses Tyrosine-protein kinase SYK (Homo sapiens) (UniProt P43405). Particulars: at 1 µM.
The target of experiment [2] is T1, Tyrosine-protein kinase Tec (Homo sapiens) (UniProt P42680).
T1 sequence (whole entry): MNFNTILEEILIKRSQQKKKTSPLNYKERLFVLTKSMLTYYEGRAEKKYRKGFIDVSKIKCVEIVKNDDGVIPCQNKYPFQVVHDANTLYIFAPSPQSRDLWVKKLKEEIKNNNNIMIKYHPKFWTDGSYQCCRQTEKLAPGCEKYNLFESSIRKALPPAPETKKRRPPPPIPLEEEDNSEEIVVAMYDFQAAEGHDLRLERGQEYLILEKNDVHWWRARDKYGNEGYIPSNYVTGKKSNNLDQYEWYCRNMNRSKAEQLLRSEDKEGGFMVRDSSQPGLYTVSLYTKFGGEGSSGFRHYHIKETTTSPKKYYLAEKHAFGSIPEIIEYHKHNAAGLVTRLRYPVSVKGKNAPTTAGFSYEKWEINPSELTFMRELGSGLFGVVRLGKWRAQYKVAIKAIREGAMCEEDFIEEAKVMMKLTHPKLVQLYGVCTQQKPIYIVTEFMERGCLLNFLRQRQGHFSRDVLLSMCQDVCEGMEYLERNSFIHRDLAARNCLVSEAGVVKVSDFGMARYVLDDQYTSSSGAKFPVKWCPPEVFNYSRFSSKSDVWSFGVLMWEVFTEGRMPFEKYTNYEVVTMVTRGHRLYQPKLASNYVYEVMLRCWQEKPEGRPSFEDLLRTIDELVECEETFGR
Particulars: at 0.1 µM.

Experiment [3] deals with T1, Tyrosine-protein kinase Tec (Homo sapiens). Particulars: at 1 µM.
Experiment [4] has as its target Angiopoietin-1 receptor (Homo sapiens) (UniProt Q02763). Particulars: at 0.1 µM.
The target is the same in experiment [5]. Particulars: at 1 µM.
Experiment [6] deals with T2, Non-receptor tyrosine-protein kinase TNK1 (Homo sapiens) (UniProt Q13470).
T2 sequence (whole entry): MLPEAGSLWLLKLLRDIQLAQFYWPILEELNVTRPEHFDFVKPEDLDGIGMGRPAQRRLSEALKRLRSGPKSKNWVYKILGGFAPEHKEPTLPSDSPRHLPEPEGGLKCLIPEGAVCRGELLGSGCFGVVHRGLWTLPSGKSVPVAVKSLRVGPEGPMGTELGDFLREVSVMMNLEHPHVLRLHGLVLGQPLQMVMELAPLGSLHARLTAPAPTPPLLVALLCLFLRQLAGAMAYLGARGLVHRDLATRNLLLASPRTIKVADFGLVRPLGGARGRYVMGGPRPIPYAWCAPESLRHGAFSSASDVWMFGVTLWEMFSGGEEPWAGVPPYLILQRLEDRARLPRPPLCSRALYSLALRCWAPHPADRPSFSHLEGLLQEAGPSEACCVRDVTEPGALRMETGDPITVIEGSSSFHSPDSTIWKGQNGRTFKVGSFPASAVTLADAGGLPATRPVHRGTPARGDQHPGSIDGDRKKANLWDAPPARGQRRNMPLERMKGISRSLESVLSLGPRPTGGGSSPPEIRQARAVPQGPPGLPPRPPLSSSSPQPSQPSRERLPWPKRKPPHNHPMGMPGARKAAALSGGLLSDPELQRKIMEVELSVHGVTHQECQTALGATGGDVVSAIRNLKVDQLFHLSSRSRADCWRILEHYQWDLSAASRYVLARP
Particulars: at 0.1 µM.

The target in experiment [7] is T2, Non-receptor tyrosine-protein kinase TNK1 (Homo sapiens). Particulars: at 1 µM.
The target of experiment [8] is Activated CDC42 kinase 1 (Homo sapiens) (UniProt Q07912). Particulars: at 0.1 µM.
Activated CDC42 kinase 1 (Homo sapiens), sequence (Q07912 whole entry, looked up): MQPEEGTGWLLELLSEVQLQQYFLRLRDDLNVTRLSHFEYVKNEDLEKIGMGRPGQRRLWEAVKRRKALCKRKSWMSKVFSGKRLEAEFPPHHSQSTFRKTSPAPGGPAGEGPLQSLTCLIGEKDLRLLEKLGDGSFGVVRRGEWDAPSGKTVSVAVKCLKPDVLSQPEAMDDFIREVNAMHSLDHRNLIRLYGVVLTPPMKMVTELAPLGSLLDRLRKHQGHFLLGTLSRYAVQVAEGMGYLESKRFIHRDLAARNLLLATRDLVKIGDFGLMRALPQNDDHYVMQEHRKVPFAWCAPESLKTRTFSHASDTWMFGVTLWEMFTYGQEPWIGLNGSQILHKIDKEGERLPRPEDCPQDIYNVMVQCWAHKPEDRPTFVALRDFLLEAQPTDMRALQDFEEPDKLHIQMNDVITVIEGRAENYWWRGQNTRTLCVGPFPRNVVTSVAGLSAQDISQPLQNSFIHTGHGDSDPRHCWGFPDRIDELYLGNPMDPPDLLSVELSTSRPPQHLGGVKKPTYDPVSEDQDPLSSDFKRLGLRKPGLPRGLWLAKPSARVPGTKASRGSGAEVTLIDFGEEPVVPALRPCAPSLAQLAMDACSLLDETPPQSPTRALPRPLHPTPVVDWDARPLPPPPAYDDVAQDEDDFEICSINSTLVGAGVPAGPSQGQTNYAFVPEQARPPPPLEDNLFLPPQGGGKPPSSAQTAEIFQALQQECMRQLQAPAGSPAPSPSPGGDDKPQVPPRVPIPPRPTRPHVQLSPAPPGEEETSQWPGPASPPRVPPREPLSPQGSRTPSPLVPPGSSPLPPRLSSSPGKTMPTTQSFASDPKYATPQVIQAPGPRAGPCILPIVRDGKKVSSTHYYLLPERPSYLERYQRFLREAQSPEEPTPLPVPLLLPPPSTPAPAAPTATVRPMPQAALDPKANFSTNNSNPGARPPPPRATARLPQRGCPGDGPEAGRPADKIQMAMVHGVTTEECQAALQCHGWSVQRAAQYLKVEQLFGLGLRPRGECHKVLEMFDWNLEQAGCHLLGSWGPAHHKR
The target is the same in experiment [9]. Particulars: at 1 µM.
Experiment [10] concerns the target High affinity nerve growth factor receptor (Homo sapiens) (UniProt P04629). Particulars: at 0.1 µM.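 Further: each value is a mean of replicate percent inhibition readings against TRKA kinase.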

Angiopoietin-1 receptor (Homo sapiens), sequence (Q02763 whole entry): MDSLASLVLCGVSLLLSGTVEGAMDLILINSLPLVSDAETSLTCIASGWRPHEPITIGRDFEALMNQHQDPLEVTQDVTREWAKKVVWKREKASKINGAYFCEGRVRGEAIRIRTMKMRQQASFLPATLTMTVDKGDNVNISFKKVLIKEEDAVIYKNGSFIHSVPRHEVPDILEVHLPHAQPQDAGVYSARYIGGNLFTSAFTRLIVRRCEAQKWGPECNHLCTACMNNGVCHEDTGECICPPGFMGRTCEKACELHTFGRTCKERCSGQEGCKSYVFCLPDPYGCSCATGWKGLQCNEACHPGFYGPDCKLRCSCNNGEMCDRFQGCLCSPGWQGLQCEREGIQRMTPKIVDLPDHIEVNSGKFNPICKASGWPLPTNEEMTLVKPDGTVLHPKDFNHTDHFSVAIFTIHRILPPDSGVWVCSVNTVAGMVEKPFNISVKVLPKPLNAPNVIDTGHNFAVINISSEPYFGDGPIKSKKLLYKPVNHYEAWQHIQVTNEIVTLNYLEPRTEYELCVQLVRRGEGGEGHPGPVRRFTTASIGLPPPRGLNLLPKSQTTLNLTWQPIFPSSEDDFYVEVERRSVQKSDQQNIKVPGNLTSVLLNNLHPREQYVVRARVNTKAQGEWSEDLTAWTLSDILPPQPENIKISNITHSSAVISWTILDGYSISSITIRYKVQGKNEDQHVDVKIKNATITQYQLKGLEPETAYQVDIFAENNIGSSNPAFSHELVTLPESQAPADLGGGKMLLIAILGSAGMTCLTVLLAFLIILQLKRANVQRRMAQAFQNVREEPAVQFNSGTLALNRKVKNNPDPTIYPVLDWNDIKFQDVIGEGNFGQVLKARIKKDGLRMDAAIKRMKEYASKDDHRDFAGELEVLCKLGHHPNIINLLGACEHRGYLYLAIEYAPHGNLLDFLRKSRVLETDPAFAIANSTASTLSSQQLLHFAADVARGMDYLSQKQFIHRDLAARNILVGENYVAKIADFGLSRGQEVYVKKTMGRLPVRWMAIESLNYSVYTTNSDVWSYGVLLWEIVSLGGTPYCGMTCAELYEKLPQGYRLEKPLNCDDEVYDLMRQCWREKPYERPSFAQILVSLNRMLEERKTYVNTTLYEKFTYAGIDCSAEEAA
High affinity nerve growth factor receptor (Homo sapiens), sequence (P04629 33-796 limits assumed): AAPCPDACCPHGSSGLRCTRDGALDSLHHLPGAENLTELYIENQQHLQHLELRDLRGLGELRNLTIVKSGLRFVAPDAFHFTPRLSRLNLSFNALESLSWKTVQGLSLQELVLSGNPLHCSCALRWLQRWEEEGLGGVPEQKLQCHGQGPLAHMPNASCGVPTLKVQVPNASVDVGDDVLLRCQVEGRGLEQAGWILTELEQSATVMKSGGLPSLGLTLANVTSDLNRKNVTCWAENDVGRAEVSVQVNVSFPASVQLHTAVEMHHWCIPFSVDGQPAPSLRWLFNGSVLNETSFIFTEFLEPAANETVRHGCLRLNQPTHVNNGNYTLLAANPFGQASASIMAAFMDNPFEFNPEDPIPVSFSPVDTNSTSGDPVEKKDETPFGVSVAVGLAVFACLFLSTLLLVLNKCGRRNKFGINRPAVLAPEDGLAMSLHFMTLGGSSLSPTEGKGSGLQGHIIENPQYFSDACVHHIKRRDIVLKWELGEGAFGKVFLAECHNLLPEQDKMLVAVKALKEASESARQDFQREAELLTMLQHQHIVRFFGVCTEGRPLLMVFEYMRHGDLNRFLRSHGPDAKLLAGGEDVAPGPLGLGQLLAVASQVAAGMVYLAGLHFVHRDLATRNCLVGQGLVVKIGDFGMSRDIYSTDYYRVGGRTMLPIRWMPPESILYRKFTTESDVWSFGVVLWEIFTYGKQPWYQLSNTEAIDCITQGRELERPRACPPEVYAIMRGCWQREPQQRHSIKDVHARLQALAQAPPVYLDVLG

Consider `c1ccc(-c2nc3n(c2-c2ccc4c(c2)OCO4)CCC3)nc1`, for which the inhibition (commonly the relative decrease from the control value, in per cent) in [1] was 2.09%; in [2] it was 1.69%; in [3], 0.69%; in experiment [4] it was -0.12%; in experiment [5], 1.12%; in experiment [6], 0.76%. In addition, the inhibition in experiment [7] is 0.08%; in experiment [8] it was 0.05%; in experiment [9], 0.93%; in [10], 1.9%.

Consider `COc1cc2ncn(-c3cc(OCc4ccccc4C(F)(F)F)c(C(=O)N(C)C)s3)c2cc1OC`, for which the inhibition worked out at 1.81% in experiment [1]; 0.84% in experiment [2]; 2.14% in experiment [3]; 1.94% in [4]; 3.94% in experiment [5]; 8.67% in [6]. The inhibition in [7] turned out to be 48.7%; in [8], 0.68%; in experiment [9], 7.7%; in experiment [10], 1.49%.

On to `COC(=O)c1sc(-n2cnc3cc(OC)c(OC)cc32)cc1OCc1ccccc1C(F)(F)F`, for which the inhibition turned out to be 1.09% in [1]; 3.18% in experiment [2]; 6.98% in experiment [3]; 4.13% in experiment [4]; 14.3% in experiment [5]; 8.49% in [6]. Moreover, the inhibition in [7] was 4.49%; in experiment [8] it was 0.92%; in experiment [9], 5.56%; in experiment [10], 3.76%.

Regarding `O=S(=O)(CCNCc1ccc(-c2ccc3ncnc(Nc4ccc(OCc5cccc(F)c5)c(Cl)c4)c3c2)o1)c1ccccc1`, the inhibition in experiment [1] is -4.14%; in [2], 1.85%; in experiment [3] it was 5.02%; in experiment [4], 5.73%; in experiment [5], 8.7%; in experiment [6], 4.16%. In addition, the inhibition in experiment [7] is 22.3%; in experiment [8], 2.38%; in experiment [9], 1.4%; in experiment [10], 2.46%.

On to `Nc1nc(-c2ccc(F)cc2)c(-c2ccc3ncccc3n2)s1`, for which the inhibition in experiment [1] was 0.4%; in [2], 4.57%; in [3], 6.46%; in experiment [4], 1.26%; in experiment [5], 4.32%; in experiment [6] it was 4.65%. For the same compound, the inhibition in experiment [7] came to 6.8%; in experiment [8] it was 1.85%; in [9], 3.57%; in experiment [10], 4.1%.

Turning to `CCc1nn2ncccc2c1-c1ccnc(NC2CC2)n1`, the inhibition in [1] was found to be 2.4%; in [2], 3.41%; in [3], 4.89%; in experiment [4] it was 4.14%; in experiment [5], 6.65%; in [6], 1.41%. Also, the inhibition in [7] came to 5.48%; in [8], 1.22%; in experiment [9] it was 2.89%; in experiment [10], 0.51%.

As to `CCNC(=O)O[C@H]1CN[C@H](C#Cc2cc3ncnc(Nc4ccc(OCc5cccc(F)c5)c(Cl)c4)c3s2)C1`, the inhibition came out at 0.53% in experiment [1]; 4.9% in experiment [2]; 5.79% in [3]; 1.23% in experiment [4]; 3.88% in experiment [5]; 3.2% in experiment [6]. Also, the inhibition was 10.3% in experiment [7], 1.33% in experiment [8], 1.05% in experiment [9] and 4.7% in experiment [10].

For `CS(=O)(=O)CCNCc1ccc(-c2ccc3ncnc(Nc4ccc(OCc5ccccc5)c(C(F)(F)F)c4)c3c2)o1`, the inhibition in experiment [1] was -5.62%; in experiment [2], 0.36%; in experiment [3], 3.4%; in [4] it was 0.1%; in experiment [5], 4.31%; in experiment [6], 1.84%. In addition, the inhibition in [7] is 9.92%; in experiment [8], 0.97%; in experiment [9], 1.65%; in experiment [10] it was 2%.

In the case of `c1cc(-c2cnn3nc(N4CCOCC4)ccc23)nc(NC2CC2)n1`, the inhibition in experiment [1] is -2.21%; in experiment [2] it was 5.06%; in [3] it was 8.36%; in experiment [4], 0.4%; in experiment [5] it was 5.76%; in [6], 4.07%. Also, the inhibition in experiment [7] came out at 17.8%; in [8], 1.19%; in experiment [9], 0.94%; in experiment [10], 4.16%.

Regarding `CNC(=O)c1cncc(/C=C/c2ccccc2Cl)c1`, the inhibition in experiment [1] was 0.31%; in experiment [2], 2.56%; in [3] it was 10.2%; in experiment [4], -0.85%; in [5], 4.09%; in [6], 2.57%. Also, the inhibition in experiment [7] is 27.7%; in experiment [8] it was 0.2%; in experiment [9], 5.7%; in experiment [10] it was -5.21%.

Consider `CC(C)(CO)CNC(=O)c1ccc2c(c1)/C(=N/Nc1ccc(S(N)(=O)=O)cc1)C(=O)N2`, for which the inhibition in experiment [1] was -2.05%; in experiment [2] it was 0.59%; in [3] it was 5.32%; in experiment [4] it was -0.74%; in experiment [5], 0.79%; in experiment [6], 0.66%. Moreover, the inhibition in experiment [7] was 10.3%; in [8], -0.56%; in experiment [9], 0.03%; in experiment [10], 1.4%.

Consider `CCCN1CCC(c2ccc(Nc3nc(Nc4cc(F)ccc4C(N)=O)c4cc[nH]c4n3)c(OC)c2)CC1`, for which the inhibition was found to be 73.4% in experiment [1]; 2.15% in experiment [2]; 7.76% in experiment [3]; 2.84% in [4]; 4.59% in [5]; 46.4% in experiment [6]. Further, the inhibition in experiment [7] was determined as 92.8%; in experiment [8] it was 5.57%; in [9] it was 44.3%; in experiment [10], 1.74%.

As for `COc1cc(Nc2nccc(Nc3ccc4c(C)n[nH]c4c3)n2)cc(OC)c1OC`, the inhibition was determined as 42.8% in experiment [1]; 23.6% in experiment [2]; 63.1% in experiment [3]; 8.4% in [4]; 49.8% in experiment [5]; 43% in experiment [6]. Moreover, the inhibition in experiment [7] is 77.3%; in experiment [8], 10.1%; in experiment [9], 52.9%; in experiment [10], 12.2%.

With `Cc1ccc2c(-c3ccnc(Nc4ccccc4)n3)c(-c3ccc(F)cc3)nn2n1`, the inhibition was -4.62% in [1]; 10.6% in [2]; 38.1% in experiment [3]; 3.44% in experiment [4]; 17.5% in [5]; 3.52% in experiment [6]. The inhibition in experiment [7] was determined as 14.2%; in [8] it was 1.74%; in experiment [9], 7.9%; in experiment [10], 9%.

Consider `N#Cc1c(NC(=O)c2ccc(F)cc2)sc2c1CCCC2`, for which the inhibition in experiment [1] is -0.64%; in [2], 1.75%; in experiment [3] it was 1.25%; in experiment [4] it was 1.49%; in experiment [5], 2.44%; in [6], -1.86%. The inhibition is 2.53% in experiment [7], 0.23% in [8], 0.89% in experiment [9] and 0.08% in [10].

Consider `NC(=O)c1sc(-n2cnc3ccc(C(F)(F)F)cc32)cc1OCc1ccccc1Br`, for which the inhibition in experiment [1] was determined as 0.09%; in [2], 2.5%; in experiment [3], 2.78%; in experiment [4], 2.27%; in experiment [5], 3.55%; in experiment [6], 1.47%. Moreover, the inhibition in experiment [7] amounted to 9.04%; in experiment [8], 0.36%; in experiment [9], 0.65%; in experiment [10] it was 4.01%.

Turning to `Clc1ccc(-c2nn3ncccc3c2-c2ccnc(Nc3ccccc3)n2)cc1`, the inhibition is 2.04% in experiment [1]; 2.78% in experiment [2]; 15.2% in experiment [3]; 3.84% in experiment [4]; 18.5% in experiment [5]; -6.06% in experiment [6]. The inhibition in experiment [7] came out at 11.2%; in [8] it was 0.77%; in [9], 4.09%; in experiment [10] it was 3.46%.
